PAFAH2 FP inh: PAFAH2 (human) inhibition. inhibition, % at 3.39 µM. 340,000 tested, 0.99% active. AID 492956. recombinant PAFAH2, FP-rhodamine activity probe, fluorescence polarization. Q99487;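 active means inhibition above the mean over all tested compounds plus 3 SD, cut at about 30% in these data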;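 further: inhibitors block probe labeling of enzyme so polarization drops; 0% = enzyme with DMSO and 100% = wells lacking PAFAH2 protein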
PAFAH1B3 FP inh: inhibitors of human PAFAH1B3 | recombinant PAFAH1B3, FP-rhodamine probe, fluorescence polarization | inhibition, % at 3.39 µM | 340,000 tested, 0.28% active | AID 492972;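 active means inhibition above the screen-wide average of all tested compounds plus 3 SD, cut at about 25% in these data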;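 further: 0% = enzyme with DMSO only and 100% = wells lacking PAFAH1B3 protein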
PAFAH1B2 FP inh: inhibitors of human PAFAH1B2; recombinant PAFAH1B2, FP-rhodamine activity probe, fluorescence polarization; inhibition, % at 3.39 µM; 340,000 tested, 1.2% active;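 active means inhibition above the mean of all tested compounds plus 3 SD, cut at about 24% in these data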;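 further: 0% = enzyme with DMSO and 100% = wells lacking PAFAH1B2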
PfM18AAP inh-1: PfM18AAP enzyme inhibition; inhibition, % at 7.35 µM; recombinant PfM18AAP, H-Glu-NHMec fluorogenic cleavage; AID 1822; 290,000 tested, 1.2% active;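 active means inhibition above the campaign mean inhibition over all tested compounds plus 3 SD, cut at about 28% in these data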;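 further: 0% = plate median of test compound wells and 100% = 2 mM ZnCl2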
pPAFAH FP inh: pPAFAH (human) enzyme inhibition | Q13093 | recombinant pPAFAH, FP-rhodamine probe fluorescence polarization | 330,000 tested, 1.5% active | AID 463082 | inhibition, % at 3.39 µM;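 active means inhibition above the mean inhibition across the screen plus 3 SD, cut at about 25% in these data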;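 further: inhibitors block binding of the rhodamine activity-based probe so polarization drops; 0% = enzyme with DMSO and 100% = wells lacking pPAFAH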
Target sequence (Q13093 whole entry, looked up): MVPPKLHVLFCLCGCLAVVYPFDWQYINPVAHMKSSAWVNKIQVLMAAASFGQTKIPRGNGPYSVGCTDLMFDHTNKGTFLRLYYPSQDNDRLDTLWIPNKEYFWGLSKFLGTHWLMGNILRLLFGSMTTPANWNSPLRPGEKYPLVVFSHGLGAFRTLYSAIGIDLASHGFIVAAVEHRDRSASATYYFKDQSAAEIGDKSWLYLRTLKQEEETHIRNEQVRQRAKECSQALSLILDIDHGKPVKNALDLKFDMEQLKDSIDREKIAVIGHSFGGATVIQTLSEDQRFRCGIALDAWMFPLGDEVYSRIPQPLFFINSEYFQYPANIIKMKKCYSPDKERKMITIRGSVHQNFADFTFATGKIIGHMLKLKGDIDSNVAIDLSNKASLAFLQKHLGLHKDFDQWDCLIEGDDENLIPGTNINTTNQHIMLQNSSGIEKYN
DSG3 Ab inh: inhibitors of pemphigus antibody binding to human desmoglein-3; P32926; DSG3-coupled beads, scFv-anti-DSG3-GFP binding, flow cytometry; active compounds read low; binding (percent of control), % at 10 µM; 310,000 tested, 0.48% active;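 active means binding more than 3 SD below its plate's average and above zero; inconclusive means below that plate limit but binding exactly zero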;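 further: hits lower antibody fragment binding to DSG3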
PfM18AAP inh-2: PfM18AAP inhibition, confirmation; shares compounds with PfM18AAP inh-1; recombinant PfM18AAP, H-Glu-NHMec fluorogenic cleavage; inhibition, % at 7.35 µM; 2,400 tested, 28% active; AID 2170;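 active means mean inhibition over replicate wells above the hit cutoff set for the earlier primary screen, cut at about 29% in these data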;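 further: 0% = median of test compound wells and 100% = 2 mM ZnCl2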
CTSL1 confirm: Cathepsin L (human) inhibition, confirmation; shares compounds with PfM18AAP inh-1; purified cathepsin L1, Z-Leu-Arg-MCA fluorescence; inhibition, % at 5.96 µM; 2,400 tested, under 10 active;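 active means average inhibition across replicates above the hit cutoff set in the earlier primary screen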;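 further: 0% = median of test compound wells and 100% = Z-Phe-Ala-diazomethylketone 1 µM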
* = called active by the depositor; ? = inconclusive; . = not tested or not shown. Only some compounds are listed: those with a hit (about 3.8% of all), similar ones and a draw of the others.

SMILES	PAFAH2 FP inh	PAFAH1B3 FP inh	PAFAH1B2 FP inh	PfM18AAP inh-1	pPAFAH FP inh	DSG3 Ab inh	PfM18AAP inh-2	CTSL1 confirm
COc1ccc2oc(=O)c(-c3nnc(NCc4ccco4)s3)cc2c1	18.0	0.9	-1.1	39.6*	1.7	90.5	-26.8	1.8
O=C(O)c1ccc2c(=O)n3c(nc2c1)/C(=C/c1ccccc1OC(F)F)CC3	-13.4	9.5	3.7	-9.0	1.1	86.9	.	.
Cc1cc(=O)[nH]c(N/N=C/c2cc(C)n(CC(F)(F)F)c2C)n1	0.4	4.5	7.4	8.3	2.8	91.8	.	.
COc1ccc(CNC(=O)COC(=O)c2ccc(OCc3c(C)noc3C)cc2)cc1OC	0.0	-0.7	4.4	-2.5	2.9	124.9	.	.
COC(=O)c1c(N)sc(C(=O)NCCc2ccccc2)c1C	0.9	6.4	5.7	39.9*	.	96.2	-10.7	-4.5
O=C(O)c1c[nH]c(=S)n1-c1ccc(F)cc1	-2.2	-0.1	6.4	51.0*	-2.1	99.9	39.5*	-2.3
N#CC/C(N)=N/Nc1nc2ccccc2nc1Cc1ccccc1	5.9	21.4	7.7	36.4*	11.3	120.4	8.6	-4.5
CCCCc1nc2ccc(S(=O)(=O)O)cc2[nH]1	-0.9	-0.1	1.2	1.7	3.5	94.1	.	.
c1ccc(Nc2cccc3c(Nc4ccccc4)cccc23)cc1	-1.1	5.2	0.2	3.9	8.4	90.5	.	.
O=C1NCCCC2c3c(cc(Br)c(O)c3Br)OC12N1CCCCC1 (configuration not stated)	1.3	4.1	5.0	51.0*	11.3	105.0	-93.4	2.9
COc1cc2c(cc1OC)C(COc1ccc(F)cc1)N(C(=O)c1ccco1)CC2 (configuration not stated)	-4.7	-0.4	2.2	-9.7	5.1	102.0	.	.
CCc1nnc(NC(=O)CSc2nnc(COc3cccc(C)c3)o2)s1	-13.4	3.6	21.8	47.4*	3.3	111.2	-40.2	-5.2
CCCCCCn1c(=O)n2n(c1=O)[C@@H]1CN(S(=O)(=O)c3ccc(C)cc3)C[C@]1(O)[C@@H](OC(=O)Nc1cccs1)C2	.	.	.	.	.	107.1	.	.
CN1CCN(S(=O)(=O)c2ccc(Oc3ccc(F)c(Cl)c3)nc2)CC1	2.6	1.2	12.1	-5.8	1.8	94.4	.	.
Cc1ccc(C(=O)NCC(=O)NCC(=O)OCC(=O)c2ccc([N+](=O)[O-])cc2)cc1	0.9	5.4	4.8	33.1*	-2.1	99.9	1.1	0.7
O=C(C#Cc1ccccc1)c1ccccc1	.	.	.	.	.	101.3	.	.
COc1ccc2nc(Nc3sc4c(c3C(N)=O)CCCC4)sc2c1	-0.4	19.1	9.7	42.2*	25.7*	81.4	-23.9	-4.5
CC(Oc1ccc(F)cc1Br)c1nc2ccccc2c(=O)[nH]1 (configuration not stated)	14.8	-6.8	4.1	7.1	9.9	111.1	.	.
CCc1ccc(N2CSC3=C(C#N)C(c4cccs4)CC(=O)N3C2)cc1 (configuration not stated)	19.2	6.2	5.9	44.4*	23.6	100.4	-5.5	1.0
Cc1ccc(OCC(=O)NCCNC(=O)c2ccncc2)cc1C	-3.8	2.3	11.3	-6.8	-6.4	85.6	.	.
COc1ccc(NC(=O)COC(=O)c2ccc3ccccc3n2)cc1	6.4	2.6	-1.6	.	17.7	104.0	.	.
COc1cccc(C2C(C#N)=C(N)OC3=C2C(=O)CC(c2ccco2)C3)c1OCc1ccc(F)cc1 (configuration not stated)	-3.8	6.5	4.3	35.0*	7.2	87.1	-52.8	-5.6
COc1ccc(NC(=O)C2CC2)cc1S(=O)(=O)N1CCOCC1	1.3	3.2	1.4	.	1.0	106.8	.	.
Nc1cc(C(=O)O)ccc1Nc1ccccc1	1.6	9.4	-0.2	54.2*	26.5*	.	-5.5	-0.5
COc1ccc(/C=N/Nc2ncc(Br)cn2)c(OC)c1	16.0	-0.3	-1.4	37.9*	3.2	66.2*	-47.0	-3.4
COc1ccc(-c2cc(C#N)nc(NN)n2)cc1	5.7	-4.5	-1.3	36.5*	-6.1	108.3	36.0*	6.0
S=C(Nc1cccc(Cl)c1Cl)N1CCCC1	-1.0	0.2	-1.0	-4.8	.	119.8	.	.

Screens (PubChem BioAssay)
